The panel holds about 83,000 compounds, 20% with a hit somewhere; the sample as a whole holds those more often.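 Negative percent growth values reflect cell death: -40 means 40% of the cells present at the start died, and -100 means all died.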 Unmarked numbers belong to inactive results. The source made the active and inactive calls. Rule for the calls: active = growth percent below 10; inactive = the rest.

The results in this text go back to PubChem BioAssay (NCI).

Common to all, as to experiment: NCI-60 one-dose screen, 48 h (100 = growth as untreated, 0 = no growth, -100 = all killed)
Holding throughout (details): 10 µM unless noted

Assay [1] relates to SR leukemia.
Assay [2] deals with RPMI-8226 leukemia.
The subject of assay [3] is OVCAR-8 ovarian.
In assay [4] the test system is OVCAR-5 ovarian.
Assay [5] has as its system OVCAR-4 ovarian.
Assay [6] deals with SK-OV-3 ovarian.
In assay [7] the test system is IGROV1 ovarian.
For assay [8], the system named is OVCAR-3 ovarian.
Assay [9] has as its system HS 578T breast.
Assay [10] relates to NCI/ADR-RES ovarian.
In assay [11] the test system is T-47D breast.
Assay [12] deals with BT-549 breast.
Assay [13] deals with MDA-MB-435 melanoma.
The test system of assay [14] is SW-620 colon.
The subject of assay [15] is MCF7 breast.
Assay [16] has as its system HCT-116 colon.
Assay [17] relates to HCC-2998 colon.
For assay [18], the system named is KM12 colon.

In the case of `CCCCCCCCCCCCCCCCCCNC(=O)[C@H]1CSC(c2cccs2)N1` (some centres undefined), the growth in assay [1] is -41.2% (active); in assay [2] it was -51.1% (active); in assay [3], -23% (active); in assay [4], -54.1% (active); in assay [5] it was 42.2%; in assay [6], 39.7%. The growth in assay [7] is 2.04% (active); in [8], -17.3% (active); in assay [9], -31.7% (active); in [10], -45.3% (active); in assay [11], -65.7% (active); in assay [12] it was -77.4% (active). Further, the growth in [13] was -90.3% (active); in assay [14] it was -65.5% (active); in assay [15], -70.6% (active); in [16] it was -89.6% (active); in assay [17] it was -82.4% (active); in [18] it was -70.9% (active).

Take `COc1cc(/C=C/C(=O)c2c(C)nc3ccccc3c2C)ccc1OCCCCOc1cc2c(cc1OC)C(=O)N1CCC[C@H]1C=N2`: the growth was -25.1% (active) in assay [1]; -61.2% (active) in assay [2]; -7.99% (active) in [3]; -59.6% (active) in assay [4]; -20.1% (active) in assay [5]; -50.1% (active) in [6]. Further, the growth is -100% (active) in assay [7]; -57.1% (active) in assay [8]; 39% in [9]; 43.9% in assay [10]; -64.7% (active) in assay [11]; -64.8% (active) in assay [12]. The growth in [13] is -34.8% (active); in assay [14], -62.2% (active); in [15] it was -86% (active); in assay [16], -65.9% (active); in [17] it was -100% (active); in assay [18], -69.7% (active).

Regarding `O=Nc1c(-c2cccc([N+](=O)[O-])c2)nc2ncccn12`, the growth is -27.8% (active) in [1]; -30.7% (active) in assay [2]; 81.1% in assay [3]; 93.5% in assay [4]; 86.5% in [5]; 101% in assay [6]. For the same compound, the growth is 40.5% in assay [7]; 44.9% in assay [8]; 107% in [9]; 97.5% in assay [10]; 73% in [11]; 73.4% in assay [12]. Moreover, the growth was 99.2% in assay [13]; 18.2% in [14]; 70.2% in assay [15]; 51.1% in assay [16]; 93.6% in [17]; 89.3% in assay [18].

In the case of `COc1ccc(CCNC2=CC(=O)CCC2)cc1OC`, the growth in assay [1] was 85.9%; in assay [2], 107%; in assay [3] it was 106%; in [4], 105%; in assay [5] it was 115%; in assay [6], 105%. In addition, the growth was 113% in [7]; 105% in assay [8]; 94.6% in [9]; 102% in assay [10]; 100% in [11]; 103% in assay [12]. In addition, the growth is 110% in [13]; 101% in assay [14]; 105% in assay [15]; 106% in assay [16]; 106% in assay [17]; 99% in [18].

`Brc1cccc(-c2cc(-c3ccc4c(c3)OCCCO4)[nH]n2)c1`: the growth in [1] was 41.7% [25 µM]; in assay [2], 57.2% [25 µM]; in assay [3], 69.3% [25 µM]; in assay [4], 63% [25 µM]; in [5], 68.1% [25 µM]; in assay [6], 53.1% [25 µM]. The growth in assay [7] was 46.8% [25 µM]; in assay [8], 48.7% [25 µM]; in [9] it was 71.1% [25 µM]; in [10] it was 22.1% [25 µM]; in [11], 29.2% [25 µM]; in assay [12], 72.8% [25 µM]. Further, the growth in [13] was -7% [25 µM] (active); in [14], 31.8% [25 µM]; in assay [15], 23.2% [25 µM]; in [16], 51.4% [25 µM]; in [17], 75.6% [25 µM]; in assay [18], 20% [25 µM].

Take `Cc1ccc(-c2csc(NC(=O)CCCCl)n2)cc1`: the growth in assay [1] was 84.4%; in assay [2] it was 82.7%; in [3], 106%; in assay [4], 94.6%; in assay [5] it was 90.7%; in [6], 105%. The growth was 95% in assay [7]; 101% in assay [8]; 105% in [9]; 101% in assay [10]; 77.2% in assay [11]; 98.1% in assay [12]. In addition, the growth is 103% in assay [13]; 107% in assay [14]; 90.7% in assay [15]; 98.6% in [16]; 103% in assay [17]; 95% in assay [18].

With `O=C1NN(C(=O)c2ccc(Cl)cc2)C(c2ccccc2)=N/C1=C\c1cn(-c2ccccc2)nc1-c1ccccc1`, the growth in assay [1] was 90%; in assay [2], 117%; in assay [3], 94.1%; in assay [4], 93.4%; in [5] it was 96.8%; in [6], 102%. Besides, the growth is 95.1% in [7]; 112% in assay [8]; 94.8% in [9]; 92.9% in [10]; 90.4% in assay [11]; 101% in [12]. For the same compound, the growth in assay [13] is 71.4%; in assay [14], 101%; in [15], 91.3%; in [16], 82.4%; in assay [17], 101%; in assay [18], 98.6%.

For the compound `O=C1C(Cl)=C(Nc2ccccn2)C(=O)c2ccccc21`, the growth in [1] was 81.4%; in assay [2], 56.5%; in assay [3], 29.5%; in assay [4], 115%; in [5], 30.2%; in assay [6], 108%. For the same compound, the growth in assay [7] is 34.4%; in [8] it was 26.9%; in assay [9] it was -9.73% (active); in assay [10], 34.9%; in assay [11] it was 33.6%; in assay [12], 100%. Besides, the growth in [13] is -81.4% (active); in assay [14] it was 30.5%; in assay [15], 29.6%; in assay [16] it was 19.9%; in [17], 110%; in assay [18], 86%.
